# Test results published in paper PMC5540273 (PLoS ONE, 2017).
# How the values were obtained:
# Details in all cases: concentration: 1 μM, replicates: in singlicate; n = 1
# MAP3K3 = tested on: MAP3K3
# MAP3K4 = tested on: MAP3K4
# MAP4K2 = tested on: MAP4K2
# MAP4K3 = tested on: MAP4K3
# MAP4K4 = tested on: MAP4K4
# MAP4K5 = tested on: MAP4K5
# MAPKAPK2 = tested on: MAPKAPK2
# MAPKAPK5 = tested on: MAPKAPK5
# MARK1 = tested on: MARK1
# MARK2 = tested on: MARK2
# MARK3 = tested on: MARK3
# MARK4 = tested on: MARK4
# MAST1 = tested on: MAST1
# MEK1 = tested on: T1, MEK1
# T1 construct: gene MAP2K1
# MEK2 = tested on: T2, MEK2
# T2 construct: gene MAP2K2
# MEK3 = tested on: T3, MEK3
# T3 construct: gene MAP2K3
# MEK4 = tested on: T4, MEK4
# T4 construct: gene MAP2K4
# MEK5 = tested on: T5, MEK5
# T5 construct: gene MAP2K5
# MEK6 = tested on: T6, MEK6
# T6 construct: gene MAP2K6
# MELK = tested on: MELK
# 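Also: KINOMEscan kinase panel screen.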
Structure (SMILES),%Inh (MAP3K3),%Inh (MAP3K4),%Inh (MAP4K2),%Inh (MAP4K3),%Inh (MAP4K4),%Inh (MAP4K5),%Inh (MAPKAPK2),%Inh (MAPKAPK5),%Inh (MARK1),%Inh (MARK2),%Inh (MARK3),%Inh (MARK4),%Inh (MAST1),%Inh (MEK1),%Inh (MEK2),%Inh (MEK3),%Inh (MEK4),%Inh (MEK5),%Inh (MEK6),%Inh (MELK)
CCn1c(-c2ccncc2)nc2cnccc21 [SB-735216],10%,23%,12%,0%,1%,0%,16%,29%,16%,100%,96.1%,8%,37%,5%,11%,34%,7%,25%,0%,0%
Cn1ccc2ncnc(Nc3ccc(Oc4cccc(Cl)c4)c(Cl)c3)c21,15%,17%,14%,0%,1%,0%,0%,14%,0%,25%,0%,9%,0%,29%,31%,1%,17%,99.6%,27%,0%
CC(C)N1CCC(n2cnc(-c3ccc(F)cc3)c2-c2ccnc(N)n2)CC1 [SB-223132],0%,26%,0%,0%,0%,0%,1%,0%,0%,0%,14%,15%,0%,0%,22%,0%,0%,31%,3%,8%
C[C@@H]1CCN(C(=O)CO)C[C@@H]1N(C)c1ncnc2[nH]ccc12,7%,5%,0%,0%,0%,0%,0%,0%,0%,0%,0%,0%,5%,0%,0%,0%,0%,12%,3%,0%
COc1ccc(NC(=O)Nc2ccc(C)c(-c3ccc(C(=O)Nc4ccncc4)cc3)c2)cc1 [GSK1398475],0%,0%,0%,0%,0%,0%,6%,0%,0%,0%,0%,0%,0%,0%,0%,0%,18%,0%,0%,6%
Nc1nc(-c2ccccn2)c(-c2ccnc3ccccc23)s1 [GW548057],0%,4%,0%,0%,4%,0%,0%,0%,0%,0%,4%,0%,9%,8%,12%,2%,12%,32%,10%,26%
Clc1cc(Nc2ncnc3cc[nH]c23)ccc1OCc1ccccn1,27%,10%,0%,0%,4%,6%,5%,0%,13%,0%,5%,4%,45%,17%,23%,19%,11%,76%,17%,0%
CCC(CC)(CC)n1cnc2c(N)ncnc21 [SKF-97620],0%,0%,25%,0%,0%,0%,0%,10%,24%,15%,34%,37%,32%,10%,21%,36%,43%,45%,14%,0%
FC(F)(F)c1ccc(-c2cc(-c3c[nH]nc3-c3ccccn3)ccn2)cc1 [GW599550],0%,0%,0%,0%,60%,8%,28%,0%,0%,0%,0%,2%,0%,5%,0%,0%,18%,8%,0%,0%
Clc1cccc(-c2nc(Nc3ccncc3)c3ccccc3n2)c1 [GW873004],20%,23%,0%,0%,17%,3%,0%,0%,0%,0%,32%,23%,53%,10%,21%,0%,0%,14%,0%,31%
O=C(NCCCN1CCCC1=O)c1cnc(NCc2cc(Cl)ccc2Cl)nc1NC1CCNCC1,57%,12%,0%,16%,0%,19%,0%,0%,0%,0%,0%,0%,0%,0%,3%,0%,0%,0%,0%,0%
Oc1ccc2ncnc(Nc3ccc(OCc4ccccc4)cc3)c2c1 [GI262866],0%,2%,0%,11%,4%,0%,16%,0%,0%,0%,22%,0%,0%,18%,2%,0%,11%,99.1%,0%,0%
C[C@H]1CC[C@@H](C(=O)Nc2ccccc2)CN1c1cc(-c2ccc3c(N)n[nH]c3c2)nc(N)n1 [GSK2283293],34%,5%,0%,0%,7%,0%,22%,0%,0%,0%,0%,0%,0%,0%,0%,0%,3%,11%,0%,0%
CC(=O)Nc1n[nH]c2ncc(-c3ccccc3)cc12 [SB-548492],37%,11%,25%,0%,0%,4%,5%,8%,11%,5%,0%,8%,42%,23%,35%,19%,21%,87%,0%,21%
O=C(CCO)NCCn1ccc2ncnc(Nc3ccc(Oc4cccc(C(F)(F)F)c4)c(Cl)c3)c21,0%,0%,0%,3%,3%,0%,0%,0%,0%,4%,0%,0%,0%,0%,34%,0%,0%,99.4%,0%,0%
Cc1ccc(C)c(NC(=O)NCCNc2ccnc(Nc3ccc(F)cc3)n2)c1 [GSK1379878],0%,0%,0%,0%,0%,0%,0%,0%,0%,0%,0%,9%,0%,0%,0%,11%,0%,43%,0%,4%
O=c1cc(N2CCOCC2)nc2n(Cc3cccc(Cl)c3)ccn12 [GSK2296823],0%,4%,0%,7%,0%,0%,40%,0%,0%,81%,0%,5%,0%,8%,0%,0%,4%,13%,0%,0%
Fc1ccc(-c2ncn(CCCNCc3ccccc3)c2-c2ccncc2)cc1,16%,7%,14%,0%,0%,12%,10%,19%,0%,0%,5%,0%,28%,26%,20%,30%,0%,31%,17%,5%
CC(C)(C)c1ccc(-n2cnc3c(N)ncnc32)cc1 [SKF-97263],0%,10%,11%,5%,6%,6%,23%,8%,0%,0%,0%,0%,0%,0%,10%,0%,21%,44%,0%,13%
COC(=O)c1c(-c2ccccc2)c2cc(Cl)ccc2c(=O)n1Cc1ccc(S(C)(=O)=O)cc1,26%,0%,3%,13%,0%,0%,24%,0%,0%,0%,0%,0%,0%,0%,29%,9%,10%,0%,4%,0%
Cc1cc(N2CCC(NS(=O)(=O)c3ccc(F)cc3)CC2)nc(Nc2cccc(C#N)c2)n1.O=C(O)C(F)(F)F [GSK1653537],0%,40%,0%,0%,5%,3%,23%,0%,0%,0%,0%,9%,0%,0%,0%,0%,78%,19%,62%,5%
